According to PubChem BioAssay AID431 (Sanford-Burnham Center for Chemical Genomics, 2006):
In all, about 63,000 compounds went through this assay and about 1,100 (1.7%) were called active. The entries come from a sample that favours actives as a whole. Entries with a potency or affinity are not part of this list. Values without a mark were called inactive.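 Rule for the calls: active = compounds whose percent cytotoxicity in the single-dose primary screen, scaled between solvent and toxic-drug controls, exceeds 50; inactive = the rest.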

Test: viability loss of HPDE-C7K cells – cell-based, fluorescence, HTS, primary screen (AID 431);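 note: 0% = DMSO solvent wells and 100% = doxorubicin-treated wells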
Conditions: HPDE-C7K KRASV12 cells, Alamar Blue viability, 48 h; at 10 µM; stronger effect = higher value

Compound | cytotoxicity
COc1ccccc1C1C=C(c2ccccc2)Nc2nnnn21 (centres undefined) | 25.4%
COC(=O)C1=C(C)NC(C)=C(C(=O)OC)C1c1ccc(OC(=O)c2ccco2)cc1 | 11%
Cc1cccc(N(C)S(=O)(=O)c2cccc3nsnc23)c1 | 14.4%
CCOC(=O)C1CCN(c2c(N(C)Cc3ccco3)c(=O)c2=O)CC1 | 11%
O=C(Oc1c(Cl)cc(Cl)c2cccnc12)N1CCOCC1 | -2.4%
CCCn1c(N)c(C(=O)CSc2nnc(-c3ccco3)n2Cc2ccccc2)c(=O)[nH]c1=O | -9.1%
Cn1c(=O)c(=O)n(C)c2cc(S(=O)(=O)N3CCN(c4cccc(C(F)(F)F)c4)CC3)ccc21 | 80.1% (active)
CCOC(=O)c1ccc(-n2c(=O)[nH]c3ccccc3c2=O)cc1 | 3%
COc1ccc(N2C(=O)C3CCCN3C2c2ccccc2OC)cc1 (centres undefined) | -10%
Cc1cccc(-n2ncc3c(NC4CCCCC4)ncnc32)c1 | 11.8%
CC(=O)N1CCN(c2ccc(Nc3ncnc4c3oc3ccccc34)cc2)CC1 | 19.3%
COc1ccc(NC(=O)CS(=O)CC(=O)NCc2cccc(C(F)(F)F)c2)cc1 (centres undefined) | 1%
CCOC(=O)c1cc2c(ccn2C)n1CC(=O)N1CCN(c2ccc(F)cc2)CC1 | -18.9%
Cc1ccc2nc(-c3ccccn3)cc(C(=O)N3CCN(c4ncccn4)CC3)c2c1 | 13.2%
CCOC(=O)C1CCN(C(=O)c2oc3ccc(S(=O)(=O)N4CC(C)CC(C)C4)cc3c2C)CC1 (centres undefined) | 5.5%
COc1ccc(OC)c(NC(=O)CN(c2ccc(C)cc2)S(=O)(=O)c2c(C)noc2C)c1 | 1.7%
O=C(COc1ccccc1)Nc1nnc(-c2ccccc2)o1 | -10.7%
O=S(=O)(c1ccc(F)cc1)N1CCN(c2ncnc3c2cnn3-c2ccccc2)CC1 | -6.5%
COc1ccccc1CNC(=O)c1ccc(CNc2c(N3CCCC3)c(=O)c2=O)cc1 | 4.2%
CC1(C)Cc2ccccc2-c2nnc(SCC(=O)Nc3ccc4c(c3)OCO4)n21 | 4.9%
CSc1nnc(-c2sc3cc(Cl)ccc3c2Cl)n1C | -20.3%
Cc1nc2cc(-c3cccc(F)c3)nn2c(C)c1CCC(=O)N1CCN(c2ccccn2)CC1 | -4.7%

Compound | cytotoxicity
C=CCc1ccc(OCC(O)CN2CCCCC2C)c(OC)c1 (centres undefined) | 22.6%
O=C(Cn1ncc2c(=O)oc3ccccc3c21)N1CCN(C(=O)c2ccco2)CC1 | 0.4%
O=C(NC1CCCCCCC1)c1c(O)c2ccccc2[nH]c1=O | -19.1%
CCc1nc(NCC2CCCO2)c(C#N)c2c1COC(C)(C)C2 (centres undefined) | -3%
CCOC(=O)c1ccccc1NC(=O)C1COc2ccccc2O1 (centres undefined) | -10.4%
COc1ccccc1NC(=O)CC1Nc2ccccc2NC1=O (centres undefined) | -4.5%
COc1ccccc1NC(=O)C1=C(C)Nc2nnnn2C1c1ccncc1 (centres undefined) | -9.7%
CCc1ccc(NC(=O)C2CC=CCC2C(=O)O)cc1 (centres undefined) | -3.7%
N#CC1=C2SCN(c3ccc(F)cc3)CN2C(=O)CC1c1cccc(F)c1 (centres undefined) | 1.2%
CN1CCCN(C(c2ccccc2)c2ccc(Cl)cc2)CC1 (centres undefined) | 51% (active)
CC(=O)Nc1ccc(S(=O)(=O)c2ccc(N)cc2)cc1 | -14.7%
CCOC(=O)Cn1c(CN2CC(C)OC(C)C2)nc2c1c(=O)n(C)c(=O)n2C (centres undefined) | -2.5%
COc1cccc(C(=O)N(Cc2cc3cc(C)ccc3[nH]c2=O)CC2CCCO2)c1 (centres undefined) | -14.2%
O=C(COc1ccc(F)c(Cl)c1)c1ccc[nH]1 | -3.1%
CC(=O)C1=C(C)OC(N)=C(C#N)C1c1ccco1 (centres undefined) | -7.5%
COCCn1nnnc1C(c1ccc(OC)cc1OC)N1CCN(c2ccccc2)CC1 (centres undefined) | 11.2%
CCCCn1nnnc1SCC(=O)Nc1ccc(C)cc1 | -4.8%
C=CCn1c(C)cc(C(=O)CSc2nnc(NCc3ccccc3)s2)c1C | 64.7% (active)
c1ccc(CN2CCN(c3nc4ccccc4n4cnnc34)CC2)cc1 | 1.8%
O=C(Cc1cn2ccsc2n1)Nc1nc2c(s1)CN(Cc1ccccc1)CC2 | -6.3%
Nc1nc(NC(=O)c2cccnc2)nn1-c1ccccc1 | 0.1%
Cc1ccc(C(C)C)c(OCc2nnc3n2CCCCC3)c1 | -8.3%

Compound | cytotoxicity
Cc1cc(-n2c(SCCC#N)nnc2-c2cccnc2)ccc1Cl | -9.6%
COC(=O)c1[nH]c2ccc(C)cc2c1NS(=O)(=O)c1ccc(F)c(C)c1 | 10.9%
Cc1nnc2ccc(N3CCN(c4cccc(C(F)(F)F)c4)CC3)nn12 | 3.9%
COc1ccc(-c2nc3c(c(SCC(=O)N4CCOCC4)n2)COC(C)(C)C3)cc1 | 52.7% (active)
Cc1nnc(SCCn2c(N3CCN(C)CC3)nc3c2c(=O)n(C)c(=O)n3C)s1 | 3.6%
Oc1ccc(CNc2ccccc2F)c2cccnc12 | 5.5%
CCN1CCN(c2ncc(C(=O)Nc3cc(Cl)c(OC)cc3OC)c3ccccc23)CC1 | 11.7%
CC(C)Cc1nc(N2CCOCC2)c(C#N)c2c1CCC2 | 64.8% (active)
Cc1nc2ccccn2c(=O)c1CCN1CCC(C(=O)c2ccc(F)cc2)CC1 | 10.8%
CCOC(=O)c1[nH]c(C)c(C(=O)NCCN2CCOCC2)c1C | 8.4%
Cc1nnc(Sc2nc(Sc3nnc(C)s3)nc(N3CCN(C)CC3)n2)s1 | 102% (active)
COc1cc(Br)cc(CN2CCN(C=O)CC2)c1O | -2.1%
CCc1nnc(NC(=O)c2ccc(COc3ccc(C)cc3)o2)s1 | -2.5%
Cc1sc2nc3c4ccccc4c(NCc4ccco4)nn3c(=O)c2c1C | 66% (active)
Brc1ccc(-c2nc(-c3ccncc3)no2)o1 | 0.3%
CC1(C)Cc2c(C#N)c(NCCN3CCOCC3)nc(-c3ccco3)c2CO1 | 8.7%
CSc1nc(N2CCOCC2)c2ccccc2n1 | 9.1%
c1ccc(Cn2nnnc2CN2CCCC2)cc1 | -11%
CCOCCSC1=C(C#N)C(c2cccs2)C(C(C)=O)=C(C)N1 (centres undefined) | 4.7%
Cc1nnc(SCCn2c(N3CCN(C)CC3)nc3c2c(=O)[nH]c(=O)n3C)s1 | -9.9%
